This note sets out measurements from PubChem BioAssay (Tox21).

The nature of assay [1]: A CellTox Green Cytotoxicity Assay to monitor cytotoxicity in HepG2 cells - 0 hour (AID 1224882). Further: nearly all actives have a fitted effect of over 35% in size. In short, it runs like this:
(§1)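 HepG2 cells were seeded together with the CellTox Green dye at 600 cells/well, left 5 h at 37 C/5% CO2, then given compounds in DMSO. Fluorescence from dye bound to dead-cell DNA was read repeatedly over 40 h of treatment at 37 C.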

The nature of assay [2]: A CellTox Green Cytotoxicity Assay to monitor cytotoxicity in HEK293 cells - 8 hour (AID 1224884). Further: nearly all actives have a fitted effect of over 35% in size. Put shortly:
(§2)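 HEK293 cells premixed with CellTox Green dye were seeded at 600 cells/well and left 5 h at 37 C/5% CO2 before pin transfer of 23 nL compound in DMSO. Fluorescence from dye bound to dead-cell DNA was read during 40 h treatment.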

A short description of assay [3]: A CellTox Green Cytotoxicity Assay to monitor cytotoxicity in HEK293 cells - 16 hour (AID 1224888). Further: nearly all actives have a fitted effect of over 35% in size. Further: potency means the concentration at half of the fitted maximal effect. In short, it runs like this: as §2
Assay [4] is described as follows: qHTS RealTime-Glo MT Cell Viability Assay in HepG2 cells - 0 hour (AID 1224889). Further: nearly all actives have a fitted effect of over 50% in size. Put shortly: (§3)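 HepG2 cells were seeded at 600 cells/well together with NanoLuc luciferase and a cell-permeant prosubstrate, preincubated 5 h at 37 C/5% CO2, then pin-dosed with compounds in DMSO. Nonlytic luminescence from viable cells was read at each time point.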
(In general: qHTS replaces the single test concentration by a dilution series.)

The nature of assay [5]: qHTS assay to identify small molecule antagonists of the estrogen receptor alpha (ER-alpha) signaling pathway using the BG1 cell line in the presence of 0.1 nM 17-beta-estradiol - cell viability counter screen (AID 1259241). Further: nearly all actives have a fitted effect of over 40% in size. Put shortly:
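In this screen, hormone-deprived VM7Luc4E2 cells were seeded at 4,000 per well, dosed with compound and 0.1 nM estradiol final, and incubated 22 hr at 37C and 5% CO2; fluorogenic live-cell protease signal reported viability.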

Assay [6] is described as follows: qHTS assay to identify small molecule antagonists of the androgen receptor (AR) signaling pathway using the MDA cell line in the presence of 0.5 nM R1881 - cell viability counter screen (AID 1259242). Further: nearly all actives have a fitted effect of over 45% in size. In short, it runs like this:
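MDA-kb2 cells (human breast carcinoma, stably carrying MMTV-luciferase reporter) were exposed to compounds with 0.5 nM R1881 (final) for 16 hr at 37C, 0% CO2; viability then read as live-cell protease fluorescence (CellTiter-Fluor, 30 min) in the same wells.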

Assay [7] can be described thus: qHTS assay to identify small molecule HDAC inhibitors (AID 1259364). Further: nearly all actives have a fitted effect of over 45% in size. Further: potency means the concentration at half of the fitted maximal effect. On activity change, negative = inhibition: top concentration of the series differs between compounds. In short, it runs like this: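 Wild-type HCT-116 cells were plated overnight, exposed to compounds for 2 h at 37 °C, then given HDAC-Glo class I/II luminogenic reagent for 30 min at room temperature before luminescence was read.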
The nature of assay [8]: qHTS assay to identify small molecule HDAC inhibitors - cell viability counter screen (AID 1259365). Further: series mostly up to about 92 µM; nearly all actives have a fitted effect of over 50% in size. In short, it runs like this:
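Measured quantity is CellTiter-Glo luminescence from wild-type HCT-116 cells after compound incubation of 2hr at 37C, 5% CO2; reagent developed 30min at room temperature.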

The nature of assay [9]: qHTS assay to identify small molecule agonists of the sonic hedgehog signaling (Shh) pathway - cell viability counter screen (AID 1259366). Further: nearly all actives have a fitted effect of over 50% in size. Further: potency means the concentration at half of the fitted maximal effect. Put shortly:
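In quantitative high-throughput format, 3T3 Gli1-Luc cells were exposed to compounds for 24hr and multiplexed for viability using CellTiter-Fluor, incubated 1hr at 37C before the fluorescence read.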

Assay [10] can be described thus: qHTS assay to identify small molecule antagonists of the sonic hedgehog signaling (Shh) pathway - cell viability counter screen (AID 1259367). Further: nearly all actives have a fitted effect of over 55% in size. Further: potency means the concentration at half of the fitted maximal effect. In short, it runs like this: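 Seed 3T3 Gli1-Luc cells at 2,000 per well; incubate 4 hr; add compound in DMSO, then conditioned medium; incubate at 37C with 5% CO2; add CellTiter-Fluor after 23 hr; read fluorescence 1 hr later.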

The nature of assay [11]: qHTS assay to identify small molecule agonists of the sonic hedgehog signaling (Shh) pathway (AID 1259368; calls by dose curve; further: series mostly up to about 92 µM; nearly all actives have a fitted effect of over 15% in size). In short, it runs like this:
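NIH/3T3-derived 3T3Gli1-Luc cells carrying a stably integrated Gli1 response element–firefly luciferase reporter were plated, left 4 hr at 37 C, then given compounds in DMSO for 24 hr. Luminescence was read 30 min after adding luciferase reagent.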

A short description of assay [12]: A CellTox Green Cytotoxicity Assay to monitor cytotoxicity in HEK293 cells - 32 hour (AID 1224881). Further: nearly all actives have a fitted effect of over 40% in size. Further: potency means the concentration at half of the fitted maximal effect. In short, it runs like this:
as §2

A short description of assay [13]: A CellTox Green Cytotoxicity Assay to monitor cytotoxicity in HepG2 cells - 32 hour (AID 1224883). Further: nearly all actives have a fitted effect of over 50% in size. Put shortly:
as §1

A short description of assay [14]: qHTS RealTime-Glo MT Cell Viability Assay in HEK293 cells - 24 hour (AID 1224886). In short, it runs like this: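 HEK293 cells were seeded at 600 cells/well together with NanoLuc luciferase and cell-permeant prosubstrate, preincubated 5 h at 37 C/5% CO2, then given compound in DMSO by pintool. Luminescence from viable-cell prosubstrate reduction was read repeatedly over 40 h.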

Assay [15] can be described thus: qHTS RealTime-Glo MT Cell Viability Assay in HEK293 cells - 8 hour (AID 1224887). Put shortly: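 HEK293 cells mixed with RealTime-Glo reagents (NanoLuc plus cell-permeant prosubstrate) at 600 cells/well, preincubated 5 h at 37 C/5% CO2, then given 23 nL compound in DMSO. Nonlytic luminescence from viable cells was read at 0, 8, 16, 24, 32 and 40 h.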
Assay [16] is described as follows: A CellTox Green Cytotoxicity Assay to monitor cytotoxicity in HepG2 cells - 8 hour (AID 1224890). Further: nearly all actives have a fitted effect of over 45% in size. Put shortly: as §1
Assay [17] concerns the target Estrogen receptor (Homo sapiens) (UniProt P03372). Kind of assay: qHTS assay to identify small molecule antagonists of the estrogen receptor alpha (ER-alpha) signaling pathway using the BG1 cell line in the presence of 0.1 nM 17-beta-estradiol (AID 1259244). Further: nearly all actives have a fitted effect of over 50% in size. Put shortly: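 VM7Luc4E2 cells (endogenous full-length ER-alpha, stable 4xERE-luciferase) were grown 5 days in phenol red-free medium with charcoal-stripped FBS, then exposed 22 h at 37C to compounds plus 0.1 nM (final) 17beta-estradiol; ONE-Glo luminescence read-out.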

Assay [18] in a line: qHTS assay to identify small molecule phospholipidosis (PLD) inducers (AID 1259344; active means well fitted curve in the direction sought with a large enough effect; an effect the other way counts as inactive or inconclusive). Put shortly:
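Quantitative HTS in HepG2: compound plus LipidTOX Red dye for 24 h, paraformaldehyde fixation with Hoechst 33342, widefield high-content imaging; amiodarone as positive and DMSO as negative control.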

Assay [19] can be described thus: qHTS RealTime-Glo MT Cell Viability Assay in HepG2 cells - 16 hour (AID 1224885). Further: nearly all actives have a fitted effect of over 50% in size. In short, it runs like this:
as §3

Assay [20] has as its target Androgen receptor (Homo sapiens) (UniProt P10275). Kind of assay: qHTS assay to identify small molecule antagonists of the androgen receptor (AR) signaling pathway using the MDA cell line in the presence of 0.5 nM R1881 (AID 1259243). Further: nearly all actives have a fitted effect of over 50% in size. Put shortly: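 MDA-kb2 human breast carcinoma cells carrying an MMTV-luciferase reporter (AR- and GR-responsive) were plated, rested 5 hr at 37C, dosed with compounds, then stimulated with 0.5 nM R1881 (final) for 16 hr; luminescence was read after ONE-Glo.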

Values without a mark were called inactive. Results filed as inconclusive are left out. Activity calls are given as the source filed them. Unless noted, the call rests on the fitted dose curve; in most records, active means well fitted curve in the direction sought with a large enough effect in the repeat runs; inconclusive means weak or mixed curves; inactive means no such curve, though single readings can be large; an effect the other way counts as inactive or inconclusive.
On the % scale 0 is the no-effect control and ±100 the full control effect.

Chain of Estrogen receptor (Homo sapiens) (P03372 whole entry, looked up): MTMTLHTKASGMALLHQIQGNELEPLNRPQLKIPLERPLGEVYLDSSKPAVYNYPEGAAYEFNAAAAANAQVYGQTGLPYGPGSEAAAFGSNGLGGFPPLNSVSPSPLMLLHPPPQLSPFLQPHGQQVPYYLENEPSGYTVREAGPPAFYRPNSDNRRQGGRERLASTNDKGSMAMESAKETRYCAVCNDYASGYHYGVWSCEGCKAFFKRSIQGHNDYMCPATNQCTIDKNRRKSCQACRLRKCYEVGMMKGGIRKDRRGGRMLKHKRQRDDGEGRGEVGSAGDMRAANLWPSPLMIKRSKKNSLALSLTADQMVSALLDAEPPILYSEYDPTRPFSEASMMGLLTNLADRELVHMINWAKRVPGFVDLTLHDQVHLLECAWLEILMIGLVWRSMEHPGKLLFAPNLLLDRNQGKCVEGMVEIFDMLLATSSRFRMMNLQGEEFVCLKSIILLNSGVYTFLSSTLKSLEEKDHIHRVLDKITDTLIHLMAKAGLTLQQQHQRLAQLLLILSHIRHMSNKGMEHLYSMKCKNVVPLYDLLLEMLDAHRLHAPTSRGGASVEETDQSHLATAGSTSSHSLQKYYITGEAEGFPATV
Chain of Androgen receptor (Homo sapiens) (P10275 whole entry, looked up): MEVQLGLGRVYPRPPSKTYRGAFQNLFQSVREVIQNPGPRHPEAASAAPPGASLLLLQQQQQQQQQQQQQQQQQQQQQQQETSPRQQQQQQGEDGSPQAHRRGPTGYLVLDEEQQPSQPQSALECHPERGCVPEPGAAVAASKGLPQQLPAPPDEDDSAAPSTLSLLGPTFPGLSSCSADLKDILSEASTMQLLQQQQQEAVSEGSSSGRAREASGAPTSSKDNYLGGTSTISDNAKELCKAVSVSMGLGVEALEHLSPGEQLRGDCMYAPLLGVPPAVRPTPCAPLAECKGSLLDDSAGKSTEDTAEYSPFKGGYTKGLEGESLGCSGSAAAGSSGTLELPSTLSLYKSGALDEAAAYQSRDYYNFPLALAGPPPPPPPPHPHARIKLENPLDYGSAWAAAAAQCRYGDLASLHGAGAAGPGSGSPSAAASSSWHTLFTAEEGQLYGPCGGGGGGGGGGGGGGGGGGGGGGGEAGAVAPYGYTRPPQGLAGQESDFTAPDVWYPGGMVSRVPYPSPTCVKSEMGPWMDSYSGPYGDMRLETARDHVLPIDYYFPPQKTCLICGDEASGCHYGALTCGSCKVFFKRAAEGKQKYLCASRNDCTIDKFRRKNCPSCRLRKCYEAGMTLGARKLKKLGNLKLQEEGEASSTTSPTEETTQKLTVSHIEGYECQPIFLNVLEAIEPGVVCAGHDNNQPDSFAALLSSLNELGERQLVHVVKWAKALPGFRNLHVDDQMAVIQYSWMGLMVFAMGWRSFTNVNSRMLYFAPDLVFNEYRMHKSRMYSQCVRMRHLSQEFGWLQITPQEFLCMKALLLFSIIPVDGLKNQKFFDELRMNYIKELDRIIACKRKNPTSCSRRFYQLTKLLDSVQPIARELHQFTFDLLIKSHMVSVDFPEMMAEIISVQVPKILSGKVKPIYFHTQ

For `CC1(C(=O)Nc2ccc(O)c(Cl)c2Cl)CCCCC1`, the outcome in assay [1], in [5], in assay [6], in assay [8] and in assay [11] was inactive. Also, the Potency result in [2], in assay [3], in assay [4] and in [7] was “inactive” in each case. Moreover, the Potency in [9] and in [10] was 43.3 µM (active) in each case.
Regarding `O=C1c2ccccc2C(=O)c2ccccc21`, the figures for the cytotoxicity increase in assay [12], in assay [13] and in assay [16] were 6.55% [at 15.8 µM], 7.1% [at 15.8 µM] and 19.4% [at 15.8 µM], respectively. Besides, the activity change, negative = cytotoxicity is 20.7% [at 15.8 µM] in assay [14]; 16.6% [at 15.8 µM] in assay [15]; 6.06% [at 15.8 µM] in [4]; 0.424% [at 19 µM] in assay [5]; -0.295% [at 19 µM] in assay [8]. Also, the activity change in assay [3] is 5.38% [at 15.8 µM, active compounds read high]; in [11] it was 1.5% [at 18.9 µM]. Also, the results for the viability change, negative = cytotoxic in assay [6], in assay [9] and in assay [10] were 3.34% [at 19 µM], 1.77% [at 19 µM] and -0.095% [at 19 µM], respectively. Moreover, the activity change, negative = inhibition in assay [17] is 34.1% [at 19 µM]. In addition, the molecule was classed as inactive in [18]. The Potency in assay [7] was 3.66 µM (active).
With `CCOP(=S)(Oc1cnc(C(C)(C)C)nc1)OC(C)C` (stereo not given), the Potency result in [13], in assay [2], in assay [19], in [14], in [15] and in assay [3] was “inactive” in each case. Moreover, the Potency entry in assay [4], in assay [16], in [7], in assay [9] and in [10] was “inactive” in each case. In addition, the result in assay [5], in assay [6], in [8] and in assay [11] was inactive.
With `[Cl][Sn]([Cl])([Cl])[Cl]`, the call in assay [1], in assay [5], in [6], in assay [8] and in assay [11] was inactive. Also, the Potency entry in assay [13], in assay [2], in assay [19], in assay [15], in [4] and in assay [16] was “inactive” throughout. Moreover, the Potency result in assay [17], in [7], in assay [9] and in [10] was “inactive” throughout.
Take `O=C1CN2CCOC2(c2ccccc2Cl)c2cc(Cl)ccc2N1` (stereo not given): the Potency entry in assay [12], in assay [13], in [2], in assay [19], in [14] and in assay [15] was “inactive” in each case. Further, the Potency entry in [4], in assay [16], in assay [17], in [7] and in assay [9] was “inactive” each time. The outcome in assay [5], in assay [6], in [8] and in assay [11] was inactive.
With `CC(C)CC(N(C)C)C1(c2ccc(Cl)cc2)CCC1` (stereo not given), the Potency in [12] is 23.9 µM (active); in [3], 21.3 µM (active). The Potency result in assay [19], in assay [14], in [4], in assay [16], in assay [7] and in assay [9] was “inactive” each time. The Potency result in [10] was “inactive”. The result in [5], in assay [6], in [18], in assay [8] and in assay [11] was inactive.
For `C#CCN1C(=O)COc2cc(F)c(N3C(=O)C4=C(CCCC4)C3=O)cc21`, the Potency result in assay [12], in [13], in [19], in [14], in [15] and in assay [4] was “inactive” each time. Moreover, the Potency entry in [16], in assay [20], in assay [17], in assay [7], in assay [9] and in assay [10] was “inactive” throughout. For the same molecule, the outcome in assay [5], in assay [6], in [8] and in assay [11] was inactive.
In the case of `CCCCOC(=O)c1ccccc1N`, the molecule was called inactive in assay [1], in [5], in assay [6], in assay [8] and in assay [11]. Moreover, the Potency entry in assay [2], in [19], in [14], in assay [15], in [4] and in assay [16] was “inactive” throughout. The Potency entry in [7], in [9] and in assay [10] was “inactive” throughout.
Consider `CNC(=O)Oc1c(C(C)(C)C)cc(C)cc1C(C)(C)C`, for which the Potency result in [13], in [19], in [14], in assay [15], in assay [4] and in assay [16] was “inactive” in each case. Besides, the Potency entry in assay [20], in assay [7], in assay [9] and in [10] was “inactive” in each case. For the same molecule, the outcome in assay [5], in assay [6], in assay [8] and in [11] was inactive.
